Structures are written as SMILES. This is part of a sample that, as a whole, favours compounds with a hit. Of some 83,000 tested, about 20% had one in any assay.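 Cells were grown in 96-well plates and exposed to the test compound at a single concentration for 48 hours; results are reported as percent growth, with values below 10 considered active.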 Unmarked numbers belong to inactive results. Calls of active or inactive are those of the source.

For this test, the system named is COLO 205 colon. The experiment in a line: NCI-60 one-dose screen, 48 h (100 = growth as untreated, 0 = no growth, -100 = all killed). Particulars: 10 µM unless noted.
As for `C[C@]12O[C@H](C[C@]1(O)CO)n1c3ccccc3c3c4c(c5c6ccccc6n2c5c31)CNC4=O`, the growth was -84.9% (active). In the case of `CSc1nc2ncnc(SC)c2[nH]1`, the growth is 103%. Under `CCc1nc2cc(/C=C/C(=O)NO)ccc2c(=O)n1CCc1ccc(OC)cc1` stands -2.84% (active). In the case of `COC(=O)[C@H](Cc1ccc(O)cc1)NC(=O)[C@@H](OC)[C@@H]1Cc2cc3cc(OC4CC(OC5CC(O)C(O)C(C)O5)C(O)C(C)O4)c(C)c(O)c3c(O)c2C(=O)[C@H]1OC1CC(OC2CC(OC3CC(C)(O)C(O)C(C)O3)C(O)C(C)O2)C(O)C(C)O1` (some centres undefined), the growth is -22.8% (active). The figure for `Nc1ccc(S(=O)(=O)O)c2cc(S(=O)(=O)O)cc(O)c12` is 105%. The figure for `COc1cc(-c2nc(C(=O)NCC(=O)O)nn2-c2ccc(Cl)cc2)cc(OC)c1OC` is 108%; for `Cc1ccc(NC(=O)c2ccc(CN3CC[C@H](N(C)C)C3)c(C(F)(F)F)c2)cc1Nc1nccc(-c2cncnc2)n1` it is -55.5% (active); for `Cc1cc(Oc2ccccc2)ccc1Nc1ncnc2ccc(-c3cnc(Cl)c(NS(C)(=O)=O)c3)cc12` it is 12.1%. Under `COc1ccc(-n2c(=O)c3ccccc3n(Cc3ccc(C(=O)NO)cc3)c2=O)cc1` stands -50.1% (active); under `N#CC1(C#N)C(c2cccs2)NC(c2cccs2)C1(C#N)C#N` (centres undefined), 106%.

Consider `CC(C)[C@@H]1CC[C@]2(CO2)[C@@H]2C(=O)OCC(C(=O)O)=C[C@H]21`, for which the growth was 1.78% (active). Under `O=C(NO)c1ccc(Cn2c(=O)n(CCc3ccccc3)c(=O)c3ccccc32)cc1` stands 4.15% (active); under `CNC(=O)c1cc(Oc2ccc(NC(=O)Nc3ccc(Cl)c(C(F)(F)F)c3)c(F)c2)ccn1`, -59% (active). For `COc1cc2c3c(c1)nc(C)n3CCC2`, the growth was 107%.

Take `Cc1sc2c(c1C)c(=O)nc1c(-c3nc4ccccc4s3)n[nH]n12`: the growth is 103%. As for `CC(=O)CC1CCCC1c1ccc2ccccc2c1` (centres undefined), the growth was 99.4%. Under `CCn1cc(-c2ccnc3[nH]c(-c4cccc(CN(C)C)c4)cc23)c(-c2ccc(NC(=O)N(C)C)cc2)n1` stands -26.9% (active); under `N[C@@H]1CCCN(c2c(/C=C3\SC(=O)NC3=O)cccc2-c2ccccc2)C1`, 45.4%. On to `Brc1ccc([I+]c2ccc(Br)cc2)cc1`, for which the growth is -28.7% (active). Under `O=C(NC[C@H](O)CO)c1ccncc1Nc1ccc(I)cc1F` stands -8.7% (active); under `N#Cc1c(NC(=O)c2ccco2)[n+]([O-])c2cc(F)c(F)cc2[n+]1[O-]`, 98.3%; under `COc1cc2ncnc(Oc3cccc(NC(=O)Nc4cc(C(C)(C)C(F)(F)F)on4)c3)c2cc1OC`, 1.14% (active). The figure for `O=C(c1ccc(/C=C/c2n[nH]c3ccccc23)cc1)N1CCNCC1` is -42% (active). In the case of `N#CC(C#N)=NO`, the growth was 113%.

As to `CN1CCC(COc2cnc(-c3cccc(Cn4nc(-c5cccc(C#N)c5)ccc4=O)c3)nc2)CC1`, the growth was -60.3% (active). Turning to `CC(C)OP(=O)(CCC(=O)c1c[nH]c2ccccc12)OC(C)C`, the growth is 103%. Under `COc1cc(NCCN(CC(C)C)CC(C)C)c2ncc(C)cc2c1` stands 49.6%; under `O=c1sn(-c2cccc3ccccc23)c(=O)n1Cc1ccccc1`, 89.8%; under `Cc1cc2c(F)c(Oc3ncnn4cc(OC[C@@H](C)OC(=O)[C@H](C)N)c(C)c34)ccc2[nH]1`, -6.99% (active).

On to `CCCCN1C(=O)c2cccc3c(-c4ccc5c(c4)ncn5C4CCCCC4)ccc(c23)C1=O`, for which the growth is 94%. Regarding `C=CC(=O)Nc1cc2c(Nc3ccc(F)c(Cl)c3)ncnc2cc1OCCCN1CCOCC1`, the growth was 8.89% (active).

Regarding `CCN(CC)CCCC(C)Nc1cc(-c2ccc(C(F)(F)F)cc2)c(C#N)c2nc3ccccc3n12` (centres undefined), the growth was -44.6% (active).

As to `C=CC(=O)Nc1cc(Nc2nccc(-c3cn(C)c4ccccc34)n2)c(OC)cc1N(C)CCN(C)C`, the growth is -81.1% (active). In the case of `O=C(Nc1cnn2ccc(N3CCC[C@@H]3c3cc(F)ccc3F)nc12)N1CC[C@H](O)C1`, the growth is 71.6%. As for `S=C(NCc1ccc2c(c1)OCO2)N1CCN(c2ncnc3c2oc2ccccc23)CC1`, the growth was 4.16% (active).

On to `O=C(NOC[C@H](O)CO)c1ccc(F)c(F)c1Nc1ccc(I)cc1F`, for which the growth is 0.302% (active).

As for `CC(=O)Oc1ccccc1C(=O)N=C1[Se]CCN1C(=O)c1ccccc1OC(C)=O`, the growth is -26.9% (active). Consider `COC(=O)CCCNc1c(-c2c(O)c(O)cc3c(O)c(-c4c(C)cc5c(-c6nc7ccccn7c6NCCCC(=O)OC)c(O)c(O)cc5c4O)c(C)cc23)nc2ccccn12`, for which the growth was 87%. As for `O=C(CNc1nc(-c2ccc(Cl)cc2)cs1)Nc1ccc(-c2nc3ccccc3s2)cc1`, the growth is 93.8%.

The values above are taken from PubChem BioAssay (NCI).
